In PubChem BioAssay AID2061318 (National Center for Advancing Translational Sciences (NCATS), 2025):
Inconclusive results are not listed. Activity calls are given as the source filed them. Calls follow the shape of the dose curve; as a rule, active = well fitted inhibition curve with a large enough effect; inconclusive = small, poorly fitted or top-dose-only effect; inactive = flat fitted curve, though single readings scatter.

Test: Identification of antibody-drug conjugate (ADC) payloads which are substrates of ATP-binding cassette drug efflux transporters: ABCB1-HEK293-MDR-19 cell line
Conditions: HEK293 ABCB1 (MDR-19) viability, CellTiter-Glo, 48 h
Text: Antibody-drug conjugates (ADCs) feature an antibody recognizing a specific protein joined to a potent toxic payload. Numerous antibody-drug conjugates have received FDA approval; however, clinical resistance arises. Resistance mechanisms include decreased expression or mutation of the antibody target, impaired payload release, or increased expression of ATP-binding cassette (ABC) efflux transporters associated with multidrug resistance. We therefore sought to characterize the interaction of ABC multidrug transporters with ADC payloads. We performed a high-throughput screen with 27 common ADC payloads using cells lines expressing ABC transporters P-glycoprotein (P-gp, encoded by ABCB1) or ABCG2 (encoded by ABCG2). Confirmatory assays were also performed using cells transfected to express P-gp, ABCG2, or MRP1 (encoded by ABCC1). Several commonly used ADC payloads were substrates of P-gp, including calicheamicin gamma1, monomethyl auristatin E, DM1, and DM4. All the pyrrolobenzodiazepines tested - SJG136, SGD-1882, SG2057, and SG3199 - were substrates of P-gp, ABCG2, and MRP1. […] These findings highlight the risk of transporter-mediated resistance with certain ADC payloads and underscore the importance of selecting payloads that evade ABC transporter recognition in future ADC development.
HEK-293 cells were transfected with empty vector (pcDNA) or vector containing the human ABCB1 (MDR-19), ABCG2 (R-5), or ABCC1 gene (MRP1) and were maintained in EMEM with 2 mg/mL G418 added to maintain transporter expression. The HeLa derivative KB-3-1 and the P-gp overexpressing KB-8-5-11 subline were maintained in DMEM; KB-8-5-11 additionally received 100 ng/mL colchicine. H460 parental cells were obtained from the Division of Cancer Treatment and Diagnosis Tumor Repository, National Cancer Institute at Frederick, MD and were cultured in RPMI. The ABCG2 expressing subline H460 MX20 was generated by selecting H460 cells in 20 nM mitoxantrone. Media in all cases was supplemented with 10% FBS and 1% penicillin-streptomycin. We explored 27 common ADC payloads, in two orthogonal, paired cell line sets-a drug selected and transfected set for each transporter--to identify substrates of the ABC transporters P-gp and ABCG2. Compounds were sourced from Levena Biopharma (San Diego, CA), Selleck Chem (Houston, TX), ChemieTek (Indianapolis, IN), or Microsource Discovery Systems (Gaylordsville, CT). Screening was performed as previously described. Briefly, cells were plated at a density of 500 cells/well in 1536 well plates with compounds added using a 1536-head pin tool (Kalypsys, San Diego CA). Cells were incubated with cytotoxic drugs and processed with CellTiter Glo reagent (Promega, Madison, WI) to determine viability after 48 hours. P-gp substrates were identified by comparing compound activity between paired sets of low-expressing (sensitive) and over-expressing (resistant) cell lines.

**Q.** For `COC(=O)c1cc2c3c(cc(O)c2[nH]1)N(C(=O)c1cc2cc(OC)c(OC)c(OC)c2[nH]1)CC3CCl` (centres undefined), which Potency is on record?
**A.** Its Potency is 0.5 nM (active).

**Q.** With `CCc1c2c(nc3ccc(O)cc13)-c1cc3c(c(=O)n1C2)COC(=O)[C@]3(O)CC` as the compound, how does the Potency read?
**A.** Its Potency is 11.8 nM (active).

**Q.** For `COc1cccc2c1C(=O)c1c(O)c3c(c(O)c1C2=O)C[C@@](O)(C(=O)CO)C[C@@H]3O[C@H]1C[C@H]2[C@H](O[C@@H]3[C@@H](OC)OCCN32)[C@H](C)O1`, which Potency is on record?
**A.** The Potency was 0.0941 nM (active).

**Q.** For `COc1cccc2c1C(=O)c1c(O)c3c(c(O)c1C2=O)C[C@@](O)(C(=O)CO)C[C@@H]3O[C@H]1C[C@H](N)[C@H](O)[C@H](C)O1`, which Potency is on record?
**A.** Its Potency is 748 nM (active).

**Q.** Which Potency does the source give for `COc1cc2cc(c1Cl)N(C)C(=O)C[C@H](O)[C@]1(C)O[C@H]1[C@H](C)C1C[C@@](O)(NC(=O)O1)[C@H](OC)/C=C/C=C(\C)C2` here?
**A.** The Potency was 2980 nM (active).

**Q.** With `CCN(C(C)=O)[C@H]1CO[C@@H](O[C@H]2[C@H](O[C@H]3C#C/C=C\C#C[C@]4(O)CC(=O)C(NC(=O)OC)=C3/C4=C\CSSSC)O[C@H](C)[C@@H](NO[C@H]3C[C@H](O)[C@H](SC(=O)c4c(C)c(I)c(O[C@@H]5O[C@@H](C)[C@H](O)[C@@H](OC)[C@H]5O)c(OC)c4OC)[C@@H](C)O3)[C@@H]2O)C[C@@H]1OC` as the compound, how does the Potency read?
**A.** The Potency was 748 nM (active).

**Q.** For `CC(C)(C)OC(=O)Nc1ccc2[nH]c(C(=O)N3C[C@@H](CCl)c4c3cc(O)c3ccccc43)cc2c1`, which Potency is on record?
**A.** Its Potency is 9.4 nM (active).

**Q.** For `CCN[C@H]1CO[C@@H](O[C@H]2[C@H](O[C@H]3C#C/C=C\C#C[C@]4(O)CC(=O)C(NC(=O)OC)=C3/C4=C\CSSSC)O[C@H](C)[C@@H](NO[C@H]3C[C@H](O)[C@H](SC(=O)c4c(C)c(I)c(O[C@@H]5O[C@@H](C)[C@H](O)[C@@H](OC)[C@H]5O)c(OC)c4OC)[C@@H](C)O3)[C@@H]2O)C[C@@H]1OC`, which Potency is on record?
**A.** The Potency was 14.9 nM (active).

**Q.** For `CN(C)CCOc1ccc2[nH]c(C(=O)N3C[C@@H](CCl)c4c3cc(O)c3ccccc43)cc2c1`, which Potency is on record?
**A.** Its Potency is 0.4 nM (active).
